For 39 molecules, outcome and AC50 results are on record in PubChem BioAssay (EPA / NIEHS).

Molecules are shown by their SMILES. Calls of active or inactive are those of the source. How the source made its calls: active means hit-call score of the fitted dose curve at least 0.9, where 1 is the maximum; inactive means score below 0.9.

As a reminder, the AC50 is the concentration at which the activity in the assay is half-maximal.

Paired box protein Pax-6 (Homo sapiens), sequence (P26367 whole entry, looked up): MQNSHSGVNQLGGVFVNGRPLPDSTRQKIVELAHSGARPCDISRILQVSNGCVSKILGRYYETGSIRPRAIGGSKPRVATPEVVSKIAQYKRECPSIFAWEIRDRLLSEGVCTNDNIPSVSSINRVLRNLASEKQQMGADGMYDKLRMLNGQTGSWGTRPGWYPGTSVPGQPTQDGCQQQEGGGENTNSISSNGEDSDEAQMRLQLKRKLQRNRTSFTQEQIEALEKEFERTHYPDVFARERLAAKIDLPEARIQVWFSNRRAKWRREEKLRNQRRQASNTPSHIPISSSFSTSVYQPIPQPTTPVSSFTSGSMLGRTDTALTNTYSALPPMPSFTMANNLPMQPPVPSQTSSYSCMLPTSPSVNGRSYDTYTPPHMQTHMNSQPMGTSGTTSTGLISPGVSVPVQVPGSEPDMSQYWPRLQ

System in one test: not listed separately
In words: ATG_PBREM_CIS: Attagene CIS-FACTORIAL HepG2 Assay for human Phenobarbital-responsive Enhancer Module (PBREM) (AID 2282955). The conditions noted are these: HepG2 PBREM cis-reporter, Attagene multiplexed transcription; actives raise or lower the signal. The method in brief:
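HepG2 cells transiently transfected with multiple cis-regulated reporter transcription units; endogenous factor activity at the PBREM element measured as reporter mRNA 24 h after dosing, via RT-PCR and capillary electrophoresis of fluorescent fragments; bidirectional fitting versus DMSO.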
For the molecule `O=C(c1ccccc1)C(O)c1ccccc1` (stereo not drawn), the result was inactive. Same read-out and setting: to `Cc1ccc2c(c1)C(=O)OC2=O` belongs “inactive”. Consider `CCCCCCCCc1ccc(S(=O)(=O)O)cc1`, for which the AC50 was 99.5 µM (active). Consider `CCCCCCC(CO)CCCC` (stereo not drawn), for which the outcome was inactive. The same measure, in the same setting: next, `Nc1ccc2cc(S(=O)(=O)O)cc(O)c2c1N=Nc1ccccc1C(F)(F)F`: “inactive”. The same measure, in the same setting: to `CCCOCCO` belongs “inactive”; to `COCCc1ccc(OCC(O)CNC(C)C)cc1` (stereo not drawn), “inactive”; to `FC(F)(F)COCC(F)(F)F`, “inactive”. With `CCCCCC(C=O)=Cc1ccccc1`, the outcome was inactive. Still for that read-out and setting: next, `CSc1c(Cl)c(Cl)c(Cl)c(Cl)c1Cl`: “inactive”. Still for that read-out and setting: next, `CCCC1O[C@@H]2C[C@H]3[C@@H]4CCC5=CC(=O)C=C[C@]5(C)[C@H]4[C@@H](O)C[C@]3(C)[C@]2(C(=O)CO)O1` (stereo partly drawn): “inactive”; `O=C(O)CNc1ccccc1`: “inactive”; `CCc1ccc(O)cc1`: “inactive”. As to `CCCC[P+](CCCC)(CCCC)CCCC`, the result was inactive.

With `O=C1OC[C@H](Cc2cccc(O)c2)[C@H]1Cc1cccc(O)c1`, the AC50 is 33.5 µM (active). For the molecule `C=CCOC(=O)CCCCCC`, the result was inactive. Consider `Nc1ccn([C@H]2CS[C@@H](CO)O2)c(=O)n1`, for which the outcome was inactive. The same measure, in the same setting: next, `CCCCC1CCC(O)CC1` (stereo not drawn): “inactive”; `COc1cccc(OC)c1O`: “inactive”. The same measure, in the same setting: to `Cc1c(OCC(F)(F)F)ccnc1CS(=O)c1nc2ccccc2[nH]1` (stereo not drawn) belongs “inactive”. Still for that read-out and setting: next, `CCC1(c2ccccc2)C(=O)NCNC1=O`: “inactive”; `CSCCC=O`: “inactive”.

Turning to `C=C1CC[C@H](O)C/C1=C/C=C1\CCC[C@]2(C)[C@@H]([C@H](C)/C=C/[C@H](C)C(C)C)CC[C@@H]12`, the result was inactive. The same measure, in the same setting: to `CCCC(C)=O` belongs “inactive”; to `CS(=O)(=O)c1ccc(C2=C(c3ccccc3)C(=O)OC2)cc1`, “inactive”; to `O=C(O)COCC(=O)O`, “inactive”. Still for that read-out and setting: next, `CC[N+](C)(CC)CC`: “inactive”. On the same count and under the same terms, to `CCCCCCCCCCCCCCN(CCO)CCO` belongs “inactive”. As to `CC(Oc1cc(Cl)ccc1Cl)C(=O)O` (stereo not drawn), the result was inactive.

A further test concerns the target Paired box protein Pax-6 (Homo sapiens) (UniProt P26367). The test is described as follows: ATG_Pax6_CIS: Attagene CIS-FACTORIAL HepG2 Assay for human Paired Box 6 (PAX6) (AID 2282956). The conditions noted are these: HepG2 CIS-FACTORIAL PAX6 reporter transcription, RNA readout; actives raise or lower the signal. The method in brief: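 Readout: reporter transcript fluorescence after RT-PCR and capillary electrophoresis. Cells: HepG2, transiently transfected with cis-regulated MRTUs. Exposure 24 h. Gain or loss of signal fitted bidirectionally relative to DMSO.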
For the molecule `O=C(c1ccccc1)C(O)c1ccccc1` (stereo not drawn), the call was inactive. For the molecule `Cc1ccc2c(c1)C(=O)OC2=O`, the outcome was inactive. Consider `CCCCCCCCc1ccc(S(=O)(=O)O)cc1`, for which the AC50 is 19.7 µM (active). In the case of `CCCCCCC(CO)CCCC` (stereo not drawn), the call was inactive. Same read-out and setting: next, `Nc1ccc2cc(S(=O)(=O)O)cc(O)c2c1N=Nc1ccccc1C(F)(F)F`: “inactive”; `CCCOCCO`: “inactive”; `COCCc1ccc(OCC(O)CNC(C)C)cc1` (stereo not drawn): “inactive”. The same measure, in the same setting: next, `FC(F)(F)COCC(F)(F)F`: “inactive”. Turning to `O=C(Nc1ccc([N+](=O)[O-])cc1)Nc1ccc([N+](=O)[O-])cc1` (tested in a mixture with another compound), the result was inactive. Still for that read-out and setting: to `COc1cc(Cl)c(OC)cc1N` belongs “inactive”; to `CCCCCC(C=O)=Cc1ccccc1`, “inactive”. Regarding `CSc1c(Cl)c(Cl)c(Cl)c(Cl)c1Cl`, the concentration at half-maximal activity (AC50) was 100 µM (active). In the case of `CCCC1O[C@@H]2C[C@H]3[C@@H]4CCC5=CC(=O)C=C[C@]5(C)[C@H]4[C@@H](O)C[C@]3(C)[C@]2(C(=O)CO)O1` (stereo partly drawn), the molecule was classed as inactive.

Regarding `C=C(CC(=O)O)C(=O)O`, the molecule was called inactive. Still for that read-out and setting: to `O=C(O)CNc1ccccc1` belongs “inactive”.

For `C[C@H]1O[C@@H](O[C@H]2[C@@H](O)C[C@H](O[C@H]3[C@@H](O)C[C@H](O[C@H]4CC[C@@]5(C)[C@H](CC[C@@H]6[C@@H]5C[C@@H](O)[C@]5(C)[C@@H](C7=CC(=O)OC7)CC[C@]65O)C4)O[C@@H]3C)O[C@@H]2C)C[C@H](O)[C@@H]1O`, the AC50 is 0.0811 µM (active). `CCc1ccc(O)cc1`: the outcome was inactive. On the same count and under the same terms, to `CCCC[P+](CCCC)(CCCC)CCCC` belongs “inactive”; to `NC(=S)NNC(N)=S`, “inactive”; to `O=C1OC[C@H](Cc2cccc(O)c2)[C@H]1Cc1cccc(O)c1`, “inactive”. Still for that read-out and setting: to `C=CCOC(=O)CCCCCC` belongs “inactive”; to `Nc1ccn([C@H]2CS[C@@H](CO)O2)c(=O)n1`, “inactive”; to `CCCCC1CCC(O)CC1` (stereo not drawn), “inactive”. Same read-out and setting: to `COc1cccc(OC)c1O` belongs “inactive”. Regarding `Cc1c(OCC(F)(F)F)ccnc1CS(=O)c1nc2ccccc2[nH]1` (stereo not drawn), the half-maximal activity concentration (AC50) was 43.5 µM (active). `CCC1(c2ccccc2)C(=O)NCNC1=O`: the result was inactive. Still for that read-out and setting: to `CSCCC=O` belongs “inactive”. Still for that read-out and setting: next, `C=C1CC[C@H](O)C/C1=C/C=C1\CCC[C@]2(C)[C@@H]([C@H](C)/C=C/[C@H](C)C(C)C)CC[C@@H]12`: “inactive”. As to `CC(=O)Nc1ccc(C(=O)CCl)cc1`, the AC50 was 9 µM (active). As for `CCCC(C)=O`, the molecule was called inactive.

`CS(=O)(=O)c1ccc(C2=C(c3ccccc3)C(=O)OC2)cc1`: the molecule was classed as inactive. Still for that read-out and setting: next, `CCCCCCOCCOCCO`: “inactive”; `O=C(O)COCC(=O)O`: “inactive”; `CC[N+](C)(CC)CC`: “inactive”. Consider `CCCCCCCCCCCCCCN(CCO)CCO`, for which the outcome was inactive. Still for that read-out and setting: to `CCCN(CCC)S(=O)(=O)c1ccc(C(=O)O)cc1` belongs “inactive”; to `C[C@H](CCC(=O)NCC(=O)O)[C@H]1CC[C@H]2[C@@H]3[C@H](O)C[C@@H]4C[C@H](O)CC[C@]4(C)[C@H]3C[C@H](O)[C@]12C`, “inactive”; to `CC(Oc1cc(Cl)ccc1Cl)C(=O)O` (stereo not drawn), “inactive”. As for `C=C(C)C1CC=C(C)C(=O)C1` (stereo not drawn), the call was inactive.
